# 15-hLO-2 inh – qHTS Assay for Inhibitors of 15-hLO-2 (15-human lipoxygenase 2). AID 881, 2007. purified 15hLO-2, xylenol orange hydroperoxide absorbance. Potency, µM (series often up to 57.1 µM), for the others: at the highest dose activity change, negative = inhibition, actives largely listed as inhibitors. actives 0.56% (n = 110,000). Polyunsaturated fatty acid lipoxygenase ALOX15B (Homo sapiens), O15296; also: potency is read from the fitted curve at half-maximal effect; nearly all actives have a fitted effect of over 60% in size
# Target sequence (O15296 whole entry, looked up): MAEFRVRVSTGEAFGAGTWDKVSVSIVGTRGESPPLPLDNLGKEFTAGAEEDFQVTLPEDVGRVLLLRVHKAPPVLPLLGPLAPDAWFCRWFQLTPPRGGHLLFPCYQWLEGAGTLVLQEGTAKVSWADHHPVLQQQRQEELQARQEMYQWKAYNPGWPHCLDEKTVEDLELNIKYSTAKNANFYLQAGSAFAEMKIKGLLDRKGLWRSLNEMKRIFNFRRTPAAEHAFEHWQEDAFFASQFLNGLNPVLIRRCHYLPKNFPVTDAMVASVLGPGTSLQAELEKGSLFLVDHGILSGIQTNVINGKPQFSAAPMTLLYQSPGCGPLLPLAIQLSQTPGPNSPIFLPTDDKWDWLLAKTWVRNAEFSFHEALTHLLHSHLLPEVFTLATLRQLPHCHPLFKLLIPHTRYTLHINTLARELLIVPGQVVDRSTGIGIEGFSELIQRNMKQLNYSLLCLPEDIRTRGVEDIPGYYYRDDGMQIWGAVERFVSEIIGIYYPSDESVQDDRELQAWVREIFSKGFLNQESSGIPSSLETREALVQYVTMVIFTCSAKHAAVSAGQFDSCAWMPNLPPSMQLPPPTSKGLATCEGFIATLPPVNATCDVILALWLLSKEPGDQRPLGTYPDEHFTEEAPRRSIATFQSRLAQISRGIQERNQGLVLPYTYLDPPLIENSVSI
#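 Screening format was qHTS against 50 nM purified 15hLO-2 in Hepes pH 7.5 with detergent. Activity follows hydroperoxide formation from 45 uM arachidonic acid, measured as 573:405 nm absorbance ratio of the ferric-xylenol orange complex.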
# ALOX12 inhib – qHTS Assay for Inhibitors of 12-hLO (12-human lipoxygenase). Polyunsaturated fatty acid lipoxygenase ALOX12 (Homo sapiens), P18054. purified 12-hLO, xylenol orange hydroperoxide absorbance. Potency, µM (doses to about 57.1 µM), inactives show top-dose activity change, negative = inhibition, hits mostly inhibitors. actives 0.12% (n = 150,000); also: potency is read from the fitted curve at half-maximal effect; nearly all actives have a fitted effect of over 55% in size
#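 Purified human 12hLO (150 nM final) was preincubated with compounds for 15 min at room temperature in 25 mM Hepes pH 7.0, 0.01% Triton X-100, then reacted with 40 uM arachidonic acid for 30 min. Hydroperoxide was detected with ferrous iron/xylenol orange.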
# IMPase cell inh – qHTS Assay for Identifying the Cell-Membrane Permeable IMPase Inhibitors; 120,000 tested, under 10 active; AID 901, 2007; CHO-M1 cells, IP1 accumulation, HTRF TR-FRET ratio; Inositol monophosphatase 1 (Rattus norvegicus), P97697; inhibition (IP1 accumulation), % at 46.1 µM; active = well fitted curve in the direction sought with a large enough effect in the signal ratio, not every such curve was filed as active; inconclusive = small, poorly fitted or top-dose-only effect, or a change in a side signal; inactive = no such curve, though single readings can be large or run the other way; the % refers to the signal ratio;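 also: cells stimulated with carbachol in lithium chloride buffer; plate controls were DMSO basal wells for no effect and reference inhibitor wells for full effect; higher means more IMPase inhibition seen as more IP1 and lower FRET ratio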
#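 In this qHTS, compounds (final up to 46 uM) act on CHO-M1 cells that are then activated through the M1 receptor with carbachol, in pH 7.4 buffer containing 50 mM LiCl, for 30 min. IP1 accumulation is quantified by the IP-One immunoassay.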
# IMPase Li inh – qHTS Assay for Identifying the Cell-Membrane Permeable IMPase Inhibitors: Potentiation with Lithium | CHO-M1 cells, IP1 TR-FRET (IP-One), carbachol + lithium | Potency, µM (titrated, usually from 59.4 µM), for the others: at the highest dose activity, negative = IMPase inhibition, usual class: inhibitors | actives 0.35% (n = 210,000) | AID 1457, 2008;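 also: IP1 builds up when IMPase is blocked and the TR-FRET signal falls; potency is read from the fitted curve at half-maximal effect; plate controls were basal vehicle for no effect and high inhibitor control for full effect; nearly all actives have a fitted effect of over 50% in size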
#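 CHO cells stably expressing M1 receptor (2000/well, cultured 16–30 h) treated 30 min at 37C with compound plus low lithium. Cytosolic IP1 by TR-FRET (665/620 ratio and 620 channel) after 10 min lysis; AC50 by Hill fit.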
# PNC assembly inh – High Content Assay for Compounds that inhibit the Assembly of the Perinucleolar Compartment. PC3M PTB-GFP, PNC prevalence imaging, 16 h; active compounds read low. actives 3.1% (n = 140,000). activity change (PNC), negative = inhibition, % at 10 µM;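 active = readout at or below -70, meaning at least 70% loss of cells showing the perinucleolar compartment, a nuclear body marking cancer cells; inconclusive = readout between -30 and a set limit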;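 also: plate controls were DMSO wells for no effect and camptothecin positive control wells for full effect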
#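 Read-out is percentage of cells bearing a perinucleolar compartment, from automated 20x imaging of fixed, Hoechst-stained PC3M PTB-GFP cells. Cells were seeded 4 h, then exposed 16 h to compound (23 nl of library stock) in duplicate plates.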
# Starred values were filed as active, the others as inactive; ? = inconclusive; · = not tested or not shown; [ ] = dose if it differs, or a comment. The entries come from a sample that favours hits as a whole. Unless noted, calls follow the shape of the dose curve; as a rule, active = well fitted curve in the direction sought with a large enough effect; inconclusive = small, poorly fitted or top-dose-only effect, or another doubt; inactive = no such curve, though single readings can be large; an effect the other way counts as inactive or inconclusive. Unless noted, % is scaled to controls: 0 for no effect and ±100 for the full control effect.
SMILES,15-hLO-2 inh,ALOX12 inhib,IMPase cell inh,IMPase Li inh,PNC assembly inh
CC(C)c1c(O)nc(SCC(=O)N2CCOCC2)[nH]c1=O,3%,4%,-1,4%[38.3 µM],7
Cc1cc(C)cc(OCCOCCn2c(-c3ccc(Cl)cc3)nc3ccccc3c2=O)c1,·,·,2,·,·
CCOC(=O)c1c(-c2cccs2)csc1NC(=O)c1ccco1,·,5%,-5,-17%,-100*
Cc1cc(C)c(C)c(OCC(=O)Nc2ccc(S(=O)(=O)Nc3nc(C)cc(C)n3)cc2)c1,·,·,-1,·,·
CCOC(=O)C1Cn2c(nc3c(c2=O)C(C)(C)Cc2ccccc2-3)S1 (stereo not given),-12%,-10%,8,-12%[38.3 µM],-22
CCOC(=O)c1sc(N)c(C(=O)Nc2ccc(C)cc2C)c1C,·,-20%,·,·,·
O=C(CSc1oc(-c2ccc(F)cc2)nc1S(=O)(=O)c1ccccc1)NCC1CCCO1 (stereo not given),·,-5%,2,9%,-119*
CC(=O)Nc1ccc(/C=C/c2nc(-c3ccccc3O)n(-c3ccccc3)n2)cc1,·,·,-12,·,·
CC(C)Cc1nc2oc3c(NCC4CCCO4)ncnc3c2c2c1CCC2 (stereo not given),8%,-3%,-1,4%[38.3 µM],-100*
COc1ccc(CCC(=O)Nc2cccc(Cl)c2)cc1,·,0%,·,-6%,-83*
Cc1ccc(-c2nc3ncccc3o2)cc1NC(=O)COc1ccccc1,3%,9%,5,11µM*,-4
O=c1c(CCc2ccccc2)nc2cnc(N3CCNCC3)nc2n1Cc1ccc(F)cc1,5%,7%,·,21%,·
CCNc1ncc2nc(-c3ccccc3)c(=O)n(Cc3ccc(F)cc3)c2n1,-1%,-9%,·,?,·
Cc1ccccc1NC(=S)NC(NC(=O)c1ccco1)C(Cl)(Cl)Cl (stereo not given),·,-17%,·,10%,-120*
c1ccc(Cn2ncc3c2ncn2c(-c4ccncc4)nnc32)cc1,0%,2%,7,-21%[38.3 µM],1
CCN1/C(=C\c2ccc3cc(C)ccc3[n+]2CC)Sc2cc(C)c(C)cc21,·,·,·,-20%,·
CC(CC(=O)O)(CC(=O)O)C(=O)O,-5%[11.4 µM],1%[11.4 µM],·,10%,·
COc1ccccc1NS(=O)(=O)c1cc(C(=O)O)ccc1F,·,0%,·,·,·
COCCN1CN(S(=O)(=O)c2ccccc2)c2nc3ccccc3nc21,-15%,11%,-1,13%[38.3 µM],-117*
C[C@@]12CC[C@@H]3[C@H](CCC4=CC(=O)CC[C@]43C)[C@@H]1CC[C@@H]2C(=O)Cn1cnc2c(=S)nc[nH]c21,?,-9%[11.4 µM],·,4%,·
Nc1ccc2nc(-c3ccccc3)sc2c1,1%,-10%,?,11µM*,?
N#Cc1c(-c2ccc(C(F)(F)F)cc2)cc(-c2ccccc2)[nH]c1=S,·,-3%,·,-3%,-99*
CC(C)(C)NC(=O)C(c1ccsc1)N(CCc1ccccc1)C(=O)Cn1nnc2ccccc21 (stereo not given),2%,-3%,-1,-2%[38.3 µM],-89*
COCc1cc(C)nc2sc(C(=O)Nc3ccc(OC(F)(F)F)cc3)c(N)c12,·,·,-2,·,·
Cn1cccc1C(C(=O)NC1CCCCC1)N(C(=O)Cc1cccs1)C1CC1 (stereo not given),-3%,5%,5,3%[38.3 µM],17
SMILES,15-hLO-2 inh,ALOX12 inhib,IMPase cell inh,IMPase Li inh,PNC assembly inh
CC(C)c1nc2sc3c(N4CCCCC4)ncnc3c2c2c1CCCC2,·,·,8,·,·
COc1ccc(C(=O)Nc2ccc3[nH]c(-c4cccc(OC)c4)cc(=O)c3c2)cc1,-3%[0.0915 µM],-2%[0.00818 µM],·,-4%,-119*
COCCCNCCCOc1ccc(C(C)(C)c2ccccc2)cc1,·,-2%,·,-3%,-107*
CC(C)n1c(=S)[nH]c2c1c(=O)[nH]c(=O)n2C,13µM*,?,3,2%[38.3 µM],16
CCOc1ccc(C(=O)CCN2CCCCC2)cc1,-19%,-14%,0,16%[38.3 µM],-127*
Cc1noc(C)c1C(=O)N1CCC2(CCN(Cc3ccc(C#N)cc3)CC2)CC1,11%,8%,·,17%,·
Cc1cccc(NC(=O)CCc2ccccc2)c1,·,·,·,-4%,·
CCS/C(N)=N/N=C/c1cc(C)ccc1O,1%,-24%,-4,14%[38.3 µM],0
C=CCOc1ccc(C2C(C(=O)c3ccco3)=C(O)C(=O)N2c2nnc(C)s2)cc1 (stereo not given),·,·,·,11µM*,·
O=C(CSc1nc2ccccc2s1)N1c2ccccc2Sc2ccc(Cl)cc21,-3%,3%,-15,3%[38.3 µM],?
COc1ccc(C2C(C(=O)c3ccco3)=C(O)C(=O)N2c2nnc(C)s2)cc1 (stereo not given),·,·,·,11µM*,·
O=C(/C=C/NNC(=O)c1ccccc1)c1ccc(Br)cc1,-8%,-29%,8,-11%[38.3 µM],-8
O=C(Nc1nnc(C2CCCC2)s1)C1CCC1,-3%,-4%,0,-1%[38.3 µM],-127*
CN1CCN(S(=O)(=O)c2ccc(Br)s2)CC1,2%,1%,-2,·,-12
COc1ccccc1N1CCN(CC(=O)NCC2CCCO2)CC1 (stereo not given),·,-11%,10,10%,-119*
CC(Oc1ccc(Br)cc1)C(=O)NCc1cccnc1 (stereo not given),·,1%,·,·,·
Cc1ccc(-n2nnnc2-c2cnn(-c3cccc(F)c3)c2C(F)(F)F)cc1,·,-4%,21,12%,-5
N#CC1=C(N)Oc2cc3ccccc3cc2C1c1cccnc1 (stereo not given),3%,-20%,5,17%[38.3 µM],-90*
CCOc1ccc(/C(O)=C2/C(=O)C(=O)N(CCOCCO)C2c2ccccn2)cc1 (stereo not given),-9%,-4%,?,8.9µM*,21
CC(=O)c1sc2nc(C)cc(C)c2c1N,5%[11.4 µM],-4%,5[1.84 µM],15%[38.3 µM],9
O=C(NNC(=S)Nc1cccc(C(F)(F)F)c1)c1ccc(Cl)cc1Cl,·,-20%,·,-1%,-1
O=C(COc1ccc2ccccc2c1Br)NNC(=O)Nc1ccccc1,?,-1%,-18,11µM*,36
CCOC(=O)C1(C)C=C(Nc2ccc(C(N)=O)cc2)C(=O)N1c1ccccc1 (stereo not given),·,·,-3,·,·
COc1ccc(-n2c(Cc3cccn3C)nnc2SCC(=O)Nc2ccccc2C)cc1,-10%,-8%,0,3%[38.3 µM],18
CN(C)C=Nc1ccc2nn(-c3ccccc3)nc2c1,26%,5%,-24,13µM*,72
Cc1ccc(S(=O)(=O)N2CCN(Cc3ccccc3Cl)CC2)cc1,·,·,-4,·,·
Cc1nc(NCCO)c2nnn(Cc3ccccc3F)c2n1,0%,2%,-4,-8%,-93*
